Experimental data as given in PubChem BioAssay (NCI).
This is part of a sample that, as a whole, favours compounds with a hit. Of some 83,000 tested, about 20% had one in any assay.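 Growth was measured after 48 h exposure to one concentration of compound in 96-well plates. Values under 10 count as active.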 The source made the active and inactive calls.

Columns and labels:
Test in all cases: NCI-60 one-dose screen, 48 h (100 = growth as untreated, 0 = no growth, -100 = all killed)
Conditions in all cases: 10 µM unless noted
NCI-H226 lung = system: NCI-H226 lung
NCI-H322M lung = system: NCI-H322M lung
HOP-62 NSCLC = system: HOP-62 NSCLC
NCI-H460 lung = system: NCI-H460 lung
A549/ATCC NSCLC = system: A549/ATCC NSCLC
786-0 renal = system: 786-0 renal
COLO 205 colon = system: COLO 205 colon
DU-145 prostate = system: DU-145 prostate
K-562 leukemia = system: K-562 leukemia
MALME-3M melanoma = system: MALME-3M melanoma
MDA-MB-231 breast = system: MDA-MB-231 breast
RXF 393 renal = system: RXF 393 renal
SF-268 CNS = system: SF-268 CNS
SF-295 CNS = system: SF-295 CNS
SF-539 CNS = system: SF-539 CNS
UACC-257 melanoma = system: UACC-257 melanoma
M14 melanoma = system: M14 melanoma
HCT-15 colon = system: HCT-15 colon
NCI-H522 lung = system: NCI-H522 lung

Measured: growth

c1ccc(-n2nnnc2-c2cccc3ccccc23)cc1
inactive: NCI-H226 lung 79.3% | NCI-H322M lung 30.2% | HOP-62 NSCLC 25.9% | A549/ATCC NSCLC 34.5% | 786-0 renal 24.7% | K-562 leukemia 13% | MALME-3M melanoma 34.8% | MDA-MB-231 breast 25.4% | SF-268 CNS 43.4% | UACC-257 melanoma 57.5% | HCT-15 colon 18.7%
active: NCI-H460 lung 9.98% | COLO 205 colon -17.8% | DU-145 prostate 7.52% | RXF 393 renal -5.16% | SF-295 CNS 1.28% | SF-539 CNS -18.8% | M14 melanoma 8.41%

CC/C(=C\c1ccc(N(C)C)cc1)c1nc2ccccc2c(=O)[nH]1
inactive: NCI-H226 lung 110% | NCI-H322M lung 104% | HOP-62 NSCLC 108% | NCI-H460 lung 102% | NCI-H522 lung 103% | A549/ATCC NSCLC 98% | 786-0 renal 94.6% | DU-145 prostate 105% | K-562 leukemia 71.4% | MALME-3M melanoma 144% | MDA-MB-231 breast 91.2% | RXF 393 renal 99.6% | SF-268 CNS 92.9% | SF-539 CNS 106% | UACC-257 melanoma 111% | M14 melanoma 121% | HCT-15 colon 99.8%

O=C(c1ccccc1)c1ccco1
inactive: NCI-H226 lung 106% | NCI-H322M lung 105% | HOP-62 NSCLC 105% | NCI-H460 lung 105% | NCI-H522 lung 89.3% | A549/ATCC NSCLC 97% | 786-0 renal 101% | COLO 205 colon 109% | DU-145 prostate 113% | K-562 leukemia 102% | MALME-3M melanoma 108% | MDA-MB-231 breast 93.6% | RXF 393 renal 131% | SF-268 CNS 98.5% | SF-539 CNS 92.5% | UACC-257 melanoma 89.3% | M14 melanoma 98.7% | HCT-15 colon 104%

CCN1C2=C(SC(=S)C1=C1SC(C(=O)OC)=C(C(=O)OC)S1)SC(=Nc1ccc(OC)cc1)C2=O
active: NCI-H226 lung -66.7% | HOP-62 NSCLC -13.7% | NCI-H460 lung -47.5% | NCI-H522 lung -15.2% | 786-0 renal -64.6% | COLO 205 colon -3.6% | DU-145 prostate -46.1% | K-562 leukemia 7.47% | MALME-3M melanoma -28% | MDA-MB-231 breast 4.53% | RXF 393 renal -87.7% | SF-268 CNS 1.48% | SF-295 CNS 2.33% | SF-539 CNS -24.1% | UACC-257 melanoma -55.1% | M14 melanoma -54.7% | HCT-15 colon -20.7%
inactive: NCI-H322M lung 48.4% | A549/ATCC NSCLC 17.7%

O=C(Nc1nc2ccccc2s1)c1cc(-c2ccc(F)cc2)n2nc(-c3ccccc3)cc2n1
inactive: NCI-H226 lung 89.1% | NCI-H322M lung 60.1% | HOP-62 NSCLC 63.8% | NCI-H460 lung 29.3% | NCI-H522 lung 101% | A549/ATCC NSCLC 51.2% | 786-0 renal 11.7% | COLO 205 colon 65.2% | DU-145 prostate 89.1% | K-562 leukemia 59.1% | MDA-MB-231 breast 64.6% | RXF 393 renal 121% | SF-295 CNS 40.3% | SF-539 CNS 63.8% | UACC-257 melanoma 69% | M14 melanoma 79.2% | HCT-15 colon 53.7%

O=[N+]([O-])c1ccc(N/N=C/c2c(O)ccc3ccccc23)nc1
inactive: NCI-H226 lung 89% | NCI-H322M lung 19.7% | HOP-62 NSCLC 45.6% | NCI-H460 lung 24.2% | NCI-H522 lung 18.5% | A549/ATCC NSCLC 49.2% | 786-0 renal 59.2% | DU-145 prostate 39.4% | K-562 leukemia 31.7% | MDA-MB-231 breast 47.5% | RXF 393 renal 67.1% | SF-268 CNS 45.8% | SF-295 CNS 25.1% | SF-539 CNS 46% | UACC-257 melanoma 29.5% | M14 melanoma 65.3%

Cc1nn(-c2ccc(Cl)cc2)c2nc3c(nc12)c(=O)oc1ccccc13
inactive: NCI-H226 lung 128% | NCI-H322M lung 116% | HOP-62 NSCLC 107% | NCI-H460 lung 109% | NCI-H522 lung 101% | A549/ATCC NSCLC 95.4% | 786-0 renal 98.1% | COLO 205 colon 123% | DU-145 prostate 118% | MALME-3M melanoma 108% | MDA-MB-231 breast 110% | RXF 393 renal 136% | SF-268 CNS 104% | SF-295 CNS 92.7% | UACC-257 melanoma 104% | M14 melanoma 107% | HCT-15 colon 103%

O=C(Nc1ccc(Oc2ccc(NC(=O)Nc3ccc([N+](=O)[O-])cc3)cc2)cc1)Nc1ccc([N+](=O)[O-])cc1
active: HOP-62 NSCLC -25% | NCI-H460 lung 2.83% | A549/ATCC NSCLC 7.01% | 786-0 renal -1.95% | COLO 205 colon -51.1% | K-562 leukemia -4.47% | MALME-3M melanoma -3.45% | UACC-257 melanoma -20.9% | M14 melanoma 5.41%
inactive: NCI-H226 lung 24.4% | NCI-H322M lung 22.6% | DU-145 prostate 17.3% | MDA-MB-231 breast 35.1% | RXF 393 renal 28.7% | SF-268 CNS 19.7% | SF-295 CNS 22% | SF-539 CNS 24.9% | HCT-15 colon 10.3%

COc1c(O)cc2oc3cc(O)c(CC=C(C)C)c(O)c3c(=O)c2c1C/C=C(\C)CCC=C(C)C
active: MDA-MB-231 breast 5.81% | RXF 393 renal -22.5%
inactive: NCI-H226 lung 105% | NCI-H322M lung 90.1% | HOP-62 NSCLC 41.2% | NCI-H460 lung 33.6% | A549/ATCC NSCLC 45.1% | 786-0 renal 30.2% | COLO 205 colon 81.7% | DU-145 prostate 81.1% | K-562 leukemia 27.2% | MALME-3M melanoma 127% | SF-268 CNS 64.7% | SF-295 CNS 87.2% | SF-539 CNS 93.2% | UACC-257 melanoma 103% | M14 melanoma 52% | HCT-15 colon 73%
